Assay [1] in a line: qHTS assay to identify small molecule antagonists of the glucocorticoid receptor (GR) signaling pathway - cell viability counter screen (AID 720693). Note: nearly all actives have a fitted effect of over 55% in size. Note: potency is the fitted concentration of half-maximal effect.
The nature of assay [2]: qHTS assay for identifying genotoxic compounds that show differential cytotoxicity against isogenic chicken DT40 cell lines with known DNA damage response pathways - wild type cell line (AID 743012). Note: nearly all actives have a fitted effect of over 60% in size. Note: potency is the fitted concentration of half-maximal effect. The procedure, abridged:
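Using parental DT40 (300 cells/well), compounds delivered in DMSO incubate 40 h at 37 C/5% CO2. CellTiter-Glo reagent then stands 30 min at room temperature, and luminescence gives cell viability.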
For orientation: qHTS replaces the single test concentration by a dilution series.

A short description of assay [3]: qHTS assay for identifying genotoxic compounds that show differential cytotoxicity against isogenic chicken DT40 cell lines with known DNA damage response pathways - Rev3 mutant cell line (AID 743014). Note: nearly all actives have a fitted effect of over 55% in size. Note: potency is the fitted concentration of half-maximal effect.
The nature of assay [4]: qHTS assay for identifying genotoxic compounds that show differential cytotoxicity against isogenic chicken DT40 cell lines with known DNA damage response pathways - Rad54/Ku70 mutant cell line (AID 743015). Note: nearly all actives have a fitted effect of over 60% in size. Note: potency is the fitted concentration of half-maximal effect.
Assay [5] in a line: qHTS assay to identify small molecule antagonists of the androgen receptor (AR) signaling pathway - cell viability counter screen (AID 743033; note: nearly all actives have a fitted effect of over 45% in size; note: potency is the fitted concentration of half-maximal effect).
Assay [6] is described as follows: qHTS assay to identify small molecule antagonists of the androgen receptor (AR) signaling pathway using the MDA cell line - cell viability counter screen (AID 743041; note: nearly all actives have a fitted effect of over 45% in size; note: potency is the fitted concentration of half-maximal effect). A digest of the protocol: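 MDA-kb2 AR-luc cells (MMTV-luciferase, AR/GR responsive) treated with compounds plus R1881 agonist for 16 h at 37C. CellTiter-Fluor added at 15.5 h; fluorescence read after 30 min in the same wells.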

Assay [7] deals with Androgen receptor (Homo sapiens) (UniProt P10275). Briefly: qHTS assay to identify small molecule antagonists of the androgen receptor (AR) signaling pathway using the MDA cell line (AID 743042; note: potency is the fitted concentration of half-maximal effect; nearly all actives have a fitted effect of over 55% in size). The procedure, abridged: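 MDA-kb2 breast carcinoma cells carrying MMTV-luciferase (AR/GR responsive) were co-treated with compounds and the agonist R1881 for 16 h at 37C. Inhibition read as ONE-Glo luminescence; CellTiter-Fluor fluorescence measured in parallel for cytotoxicity.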
Androgen receptor (Homo sapiens), sequence (P10275 whole entry, looked up): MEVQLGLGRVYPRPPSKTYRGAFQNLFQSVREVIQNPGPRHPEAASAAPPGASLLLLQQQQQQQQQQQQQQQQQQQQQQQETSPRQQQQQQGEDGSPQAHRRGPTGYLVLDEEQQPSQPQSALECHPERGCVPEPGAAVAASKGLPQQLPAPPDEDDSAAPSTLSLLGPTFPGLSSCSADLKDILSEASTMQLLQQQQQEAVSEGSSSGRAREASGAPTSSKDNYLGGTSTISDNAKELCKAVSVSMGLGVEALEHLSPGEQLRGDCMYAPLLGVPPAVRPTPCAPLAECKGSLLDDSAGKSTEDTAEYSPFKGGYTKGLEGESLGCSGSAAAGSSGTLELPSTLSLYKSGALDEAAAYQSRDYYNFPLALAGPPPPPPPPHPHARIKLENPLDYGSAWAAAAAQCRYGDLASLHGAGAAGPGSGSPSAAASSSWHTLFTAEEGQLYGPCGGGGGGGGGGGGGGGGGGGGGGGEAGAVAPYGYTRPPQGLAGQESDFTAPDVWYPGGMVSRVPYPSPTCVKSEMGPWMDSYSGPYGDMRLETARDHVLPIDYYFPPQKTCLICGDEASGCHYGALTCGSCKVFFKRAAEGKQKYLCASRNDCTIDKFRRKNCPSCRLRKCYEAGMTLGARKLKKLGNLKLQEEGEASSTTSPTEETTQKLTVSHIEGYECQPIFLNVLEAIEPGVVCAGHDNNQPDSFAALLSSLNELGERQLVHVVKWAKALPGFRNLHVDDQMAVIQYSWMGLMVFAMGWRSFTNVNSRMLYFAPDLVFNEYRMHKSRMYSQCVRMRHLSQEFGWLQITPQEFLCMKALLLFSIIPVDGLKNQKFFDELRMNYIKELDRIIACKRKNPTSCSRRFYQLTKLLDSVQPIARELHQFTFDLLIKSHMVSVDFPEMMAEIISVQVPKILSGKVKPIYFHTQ

A short description of assay [8]: qHTS assay to identify small molecule antagonists of the thyroid receptor (TR) signaling pathway - cell viability counter screen (AID 743064). Note: nearly all actives have a fitted effect of over 50% in size. Note: potency is the fitted concentration of half-maximal effect. A digest of the protocol:
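Fluorescence from CellTiter-Fluor, added after 23.5 h exposure at 37 °C, reported viability of GH3.TRE-Luc cells co-treated with compound and 1 nM T3. Measured in the same wells as the luciferase TR readout.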

A short description of assay [9]: qHTS assay to identify small molecule antagonists of the thyroid receptor (TR) signaling pathway (AID 743065). Note: nearly all actives have a fitted effect of over 55% in size. Note: potency is the fitted concentration of half-maximal effect. A digest of the protocol:
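GH3.TRE-Luc rat pituitary cells (two TREs driving luciferase) were dosed with compound, then stimulated with 1 nM T3 (final) for 23.5 h at 37 C. ONE-Glo luminescence was the read-out, with CellTiter-Fluor fluorescence as the cytotoxicity counter-screen.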

In assay [10] the target is Estrogen receptor (Homo sapiens) (UniProt P03372). Description: qHTS assay to identify small molecule antagonists of the estrogen receptor alpha (ER-alpha) signaling pathway (AID 743069; active = well fitted curve in the direction sought with a large enough effect in the signal ratio in the repeat runs, not every such curve was filed as active; inconclusive = weak or mixed curves, or effect the other way; inactive = no such curve, though single readings can be large or run the other way; the % refers to the signal ratio; note: potency is the fitted concentration of half-maximal effect). A digest of the protocol:
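HEK293 ER-alpha-UAS-bla GripTite cells, held overnight in 2% charcoal-stripped FBS, 5,000 cells/well, preincubated 4 h, then compound plus 17beta-estradiol for 18 h at 37C. Beta-lactamase read by LiveBLAzer B/G FRET substrate, 2 h at room temperature.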

Assay [11] in a line: qHTS assay to identify small molecule antagonists of the estrogen receptor alpha (ER-alpha) signaling pathway - cell viability counter screen (AID 743074; calls by dose curve;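 note: HEK293 cells carrying ER-alpha-UAS-bla reporter stimulated with 17beta-estradiol; nearly all actives have a fitted effect of over 45% in size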; note: potency is the fitted concentration of half-maximal effect).
Assay [12] concerns the target Estrogen receptor (Homo sapiens) (UniProt P03372). Briefly: qHTS assay to identify small molecule agonists of the estrogen receptor alpha (ER-alpha) signaling pathway (AID 743075; calls by dose curve; note: potency is the fitted concentration of half-maximal effect; for activation: % is set by controls: 0 for no effect and ±100 for the full control effect). Particulars: HEK293 ER-alpha-UAS-bla, beta-lactamase FRET ratio, 18 h; activation: at 70.1 µM (top of the series).
Assay [13] is described as follows: qHTS assay to identify small molecule antagonists of the estrogen receptor alpha (ER-alpha) signaling pathway using the BG1 cell line - cell viability counter screen (AID 743081).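 Note: compound given together with 17beta-estradiol as the ER stimulus; nearly all actives have a fitted effect of over 45% in size.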 Note: potency is the fitted concentration of half-maximal effect.
In the next assay the target is Aromatase (Homo sapiens) (UniProt P11511). Description: qHTS assay to identify aromatase inhibitors (AID 743083). Note: nearly all actives have a fitted effect of over 55% in size. Note: potency is the fitted concentration of half-maximal effect.
Aromatase (Homo sapiens), sequence (P11511 whole entry, looked up): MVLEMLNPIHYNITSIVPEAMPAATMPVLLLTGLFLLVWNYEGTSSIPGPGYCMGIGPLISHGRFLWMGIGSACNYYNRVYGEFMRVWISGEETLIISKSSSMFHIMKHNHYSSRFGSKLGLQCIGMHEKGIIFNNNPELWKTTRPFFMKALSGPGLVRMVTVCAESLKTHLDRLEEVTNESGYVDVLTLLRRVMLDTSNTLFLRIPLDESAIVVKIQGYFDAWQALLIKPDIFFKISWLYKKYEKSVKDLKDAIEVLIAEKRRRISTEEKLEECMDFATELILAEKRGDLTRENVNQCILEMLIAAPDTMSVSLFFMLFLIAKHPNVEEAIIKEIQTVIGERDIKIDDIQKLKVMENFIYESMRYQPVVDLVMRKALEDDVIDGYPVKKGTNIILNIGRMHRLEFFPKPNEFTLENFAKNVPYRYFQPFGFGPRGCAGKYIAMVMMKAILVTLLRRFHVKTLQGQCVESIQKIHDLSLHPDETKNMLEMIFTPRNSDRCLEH
A short description of assay [14]: qHTS assay to identify aromatase inhibitors - cell viability counter screen (AID 743084). Note: potency is the fitted concentration of half-maximal effect.
For assay [15], the target named is Androgen receptor (Homo sapiens) (UniProt P10275). Description: qHTS assay to identify small molecule agonists of the androgen receptor (AR) signaling pathway (AID 743036; active = well fitted activation curve with a large enough effect in the signal ratio in the repeat runs, with a control signal flat, not every such curve was filed as active; inconclusive = weak or mixed curves, or effect the other way; inactive = no such curve, though single readings can be large or run the other way; the % refers to the signal ratio; note: % is set by controls: 0 for no effect and ±100 for the full control effect). A digest of the protocol:
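Fluorescence from a beta-lactamase FRET substrate served as read-out in AR-UAS-bla GripTite HEK293 cells. Cells were treated with DMSO-dissolved compounds for 16 h at 37C, then with LiveBLAzer B/G substrate for 2 h at room temperature.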

Assay [16] deals with thyroid hormone receptor (rat, GH3 cells). Briefly: qHTS assay to identify small molecule agonists of the thyroid receptor (TR) signaling pathway (AID 743066; calls by dose curve; note: % is set by controls: 0 for no effect and ±100 for the full control effect).
Assay [17] deals with Estrogen receptor (Homo sapiens) (UniProt P03372). Briefly: qHTS assay to identify small molecule agonists of the estrogen receptor alpha (ER-alpha) signaling pathway using the BG1 cell line (AID 743079). Note: % is set by controls: 0 for no effect and ±100 for the full control effect; nearly all actives have a fitted effect of over 20% in size. Particulars: BG1Luc4E2 cells, ERE-luciferase agonist, 22 h; at 70.3 µM (top of the series).
Estrogen receptor (Homo sapiens), sequence (P03372 whole entry, looked up): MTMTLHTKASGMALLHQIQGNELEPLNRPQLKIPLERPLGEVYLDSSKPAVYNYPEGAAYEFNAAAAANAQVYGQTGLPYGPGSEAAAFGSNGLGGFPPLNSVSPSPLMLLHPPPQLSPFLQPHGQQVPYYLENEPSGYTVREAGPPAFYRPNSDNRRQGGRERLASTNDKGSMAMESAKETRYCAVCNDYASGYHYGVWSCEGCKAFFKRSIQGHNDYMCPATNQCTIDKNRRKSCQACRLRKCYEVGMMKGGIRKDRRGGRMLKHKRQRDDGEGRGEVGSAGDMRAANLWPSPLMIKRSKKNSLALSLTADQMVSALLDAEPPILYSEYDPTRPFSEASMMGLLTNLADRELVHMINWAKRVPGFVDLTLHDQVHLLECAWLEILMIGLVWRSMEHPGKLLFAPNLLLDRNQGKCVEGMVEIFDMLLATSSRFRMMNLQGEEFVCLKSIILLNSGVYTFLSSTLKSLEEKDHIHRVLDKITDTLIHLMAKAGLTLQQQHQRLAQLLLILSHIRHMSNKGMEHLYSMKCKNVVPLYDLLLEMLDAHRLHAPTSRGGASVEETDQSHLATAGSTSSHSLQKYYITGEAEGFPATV
Assay [18] in a line: qHTS assay to identify small molecule antagonists of the estrogen receptor alpha (ER-alpha) signaling pathway using the BG1 cell line (AID 743080; calls by dose curve;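 note: BG1 cells stimulated with 17beta-estradiol alongside compound; nearly all actives have a fitted effect of over 25% in size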; note: potency is the fitted concentration of half-maximal effect). The procedure, abridged: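 BG1-Luc-4E2 cells (endogenous full-length ER-alpha, 4xERE luciferase) hormone-starved 5 days in charcoal-stripped FBS, plated 4,000/well for 24 h, then compound plus 17beta-estradiol for 21.5 h at 37 C; ONE-Glo luminescence read.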

Assay [19] concerns the target Androgen receptor (Homo sapiens) (UniProt P10275). Description: qHTS assay to identify small molecule agonists of the androgen receptor (AR) signaling pathway using the MDA cell line (AID 743040; note: % is set by controls: 0 for no effect and ±100 for the full control effect; nearly all actives have a fitted effect of over 20% in size). The procedure, abridged: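 MDA-kb2 breast carcinoma cells carrying MMTV-luciferase (responsive to AR and GR), plated 5 h then treated 16 h with compounds at 37C, 0% CO2. Read-out was ONE-Glo luminescence after 30 min at room temperature.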

Among the data in PubChem BioAssay (Tox21) are Potency and activation values, retold here.

Where “and” joins values, the source holds several entries; their conditions need not be identical. Equal values may be shown once. Some structures have more than one record in an assay (separate samples or runs), and their calls can disagree. Calls of active or inactive are those of the source. Unless noted, calls come from the whole dose curve; as a rule, active = well fitted curve in the direction sought with a large enough effect in the repeat runs; inconclusive = weak or mixed curves; inactive = no such curve, though single readings can be large; an effect the other way counts as inactive or inconclusive.

On to `O=S1(=O)CC(Cl)(Cl)C(Cl)(Cl)C1`, for which the Potency in assay [1] is 9.77 µM (active); in assay [2], 0.122 µM (active); in assay [3], 0.172 µM (active); in [4], 0.154 µM (active); in assay [5] it was 4.36 µM (active); in [6], 13.7 µM (active). Also, the Potency in assay [7] was 2.17 µM (active); in [8], 1.93 µM (active); in assay [9], 1.37 µM (active); in [10] it was 21.9 µM [inconclusive] (active); in [11] it was 49 µM (active); in [12], 12.3 µM [inconclusive] (active). The Potency in [13] is 30.6 µM (active); in the assay with Aromatase (Homo sapiens), 1.93 µM (active); in assay [14] it was 2.17 µM (active).
As for `O=C(O)c1ccc(Cl)c(Cl)c1`, the Potency result in assay [1], in assay [2], in assay [3], in [4], in assay [5] and in [15] was “inactive” each time. Besides, the Potency entry in [6], in assay [8], in assay [9], in [16], in assay [11] and in assay [12] was “inactive” in each case. Further, the Potency result (in [18]; in [13]; with Aromatase (Homo sapiens); in assay [14]) was “inactive” in each case. Moreover, the activation in [17] was -5.68% (inactive).
For `Cc1ccc(O)c2ncccc12`, the Potency result in [1], in [15], in assay [19], in [11], in assay [12] and in assay [18] was “inactive” in each case. The Potency in [2] was 2.11 µM (active); in assay [3] it was 2.98 µM (active); in [4], 4.73 µM (active); in assay [5] it was 16.9 µM (active); in [6], 18.8 µM (active); in assay [7], 13.3 µM (active). Also, the Potency in assay [8] was 6.68 µM (active); in assay [9], 6.68 µM (active); with Aromatase (Homo sapiens) it was 13.3 µM (active).
In the case of `CC(=O)S[C@@H]1CC2=CC(=O)CC[C@]2(C)[C@H]2CC[C@@]3(C)[C@@H](CC[C@@]34CCC(=O)O4)[C@H]12`, the Potency in assay [1] is 49 µM (active); in assay [2], 7.5 µM (active) and 6.11 µM (active); in assay [3], 9.44 µM (active) and 6.11 µM (active); in assay [4], 8.41 µM (active) and 6.11 µM (active); in [8], 27.3 µM (active); in assay [9], 26.6 µM (active) and 27.3 µM (active). Moreover, the Potency in [10] was 12.3 µM [inconclusive] (active); in [18] it was “inactive and 48.6 µM (active)”; in the assay with Aromatase (Homo sapiens), 26.6 µM (active) and 27.3 µM (active). The Potency entry in assay [5], in assay [6], in assay [16], in assay [11], in [12] and in assay [13] was “inactive” in each case. The Potency entry in assay [14] was “inactive”. The activation in assay [17] is 7.41% (inactive) and -17.9% (inactive).
For the compound `CCCCC(CC)CN=C(N)NC(N)=NCCCCCCN=C(N)NC(N)=NCC(CC)CCCC` (stereo unspecified), the Potency is 19 µM (active) in assay [1]; 8.41 µM (active) in assay [2]; 11.9 µM (active) in assay [3]; 10.6 µM (active) in assay [4]; 13.4 µM (active) in assay [5]; 26.6 µM (active) in assay [6]. The Potency in assay [7] is 16.8 µM (active); in [8], 7.5 µM (active); in assay [9], 6.68 µM (active); in assay [11] it was 10.7 µM (active); with Aromatase (Homo sapiens) it was 18.8 µM (active); in assay [14], 26.6 µM (active). The Potency entry in assay [19] was “inactive”.
With `Nc1ccc(N)c2ccccc12`, the Potency was 21.8 µM (active) in assay [1]; 15.3 µM (active) in [2]; 5.44 µM (active) in assay [3]; 6.85 µM (active) in assay [4]; 12.3 µM (active) in assay [5]; 43.2 µM (active) in assay [6]. Also, the Potency was 17.2 µM (active) in assay [7]; 48.5 µM (active) in assay [9]; 21.8 µM (active) in assay [11]; 5.44 µM (active) in assay [13]; 3.85 µM (active) in [14]. The Potency result in [15], in [16] and in assay [12] was “inactive” each time.
As to `Cc1cc(CCN2CCN(c3nsc4ccccc34)CC2)cc2c1NC(=O)CC2(C)C`, the Potency in assay [1] was 49 µM (active); in assay [2] it was 3.06 µM (active); in assay [3], 5.45 µM (active); in assay [4] it was 4.86 µM (active); in assay [5], 13.8 µM (active); in [6] it was 48.6 µM (active). Also, the Potency is 15.4 µM (active) in assay [7]; 27.3 µM (active) in [9]; 27.5 µM (active) in [11]; 54.5 µM (active) in assay [13]; 24.3 µM (active) in the assay with Aromatase (Homo sapiens); 24.3 µM (active) in assay [14]. Moreover, the Potency entry in assay [12] was “inactive”.
Consider `C[C@H]1[C@H]2CC[C@H]3[C@@H]4CC=C5C[C@@H](N(C)C)CC[C@]5(C)[C@H]4CC[C@]23CN1C`, for which the Potency result in assay [1], in assay [5], in assay [15], in [19], in assay [6] and in assay [8] was “inactive” throughout. Besides, the Potency entry (in assay [9]; in assay [16]; in assay [11]; in the assay with Aromatase (Homo sapiens); in assay [14]) was “inactive” each time. Also, the results for the Potency in assay [2], in assay [3] and in assay [4] were 15 µM (active), 11.9 µM (active) and 16.8 µM (active), respectively.
In the case of `Cn1cc(C(=O)[C@@H]2CCc3nc[nH]c3C2)c2ccccc21`, the Potency result in [1], in assay [2], in [3], in assay [4], in [5] and in assay [6] was “inactive” in each case. Moreover, the Potency result in assay [8], in [9], in [16], in assay [10], in assay [11] and in assay [12] was “inactive” in each case. Besides, the Potency result (in assay [18]; in assay [13]; in the assay with Aromatase (Homo sapiens); in [14]) was “inactive” each time. Also, in assay [17], the activation is 5.8% (inactive).
On to `Oc1cc2ccccc2c2ccccc12`, for which the Potency was 17.4 µM (active) in assay [1]; 1.22 µM (active) in assay [2]; 1.72 µM (active) in [3]; 1.09 µM (active) in assay [4]; 9.77 µM (active) in [5]; 27.3 µM (active) in assay [6]. Further, the Potency is 13.7 µM (active) in assay [7]; 10.9 µM (active) in assay [8]; 10.9 µM (active) in assay [9]; 11 µM (active) in assay [11]; 24.5 µM [fluorescent] (active) in assay [12]; 6.86 µM (active) with Aromatase (Homo sapiens). Moreover, the Potency in assay [14] is 8.63 µM (active). The Potency entry in assay [19] was “inactive”.
With `CNC(=O)c1ccccc1`, the Potency entry in [1], in assay [2], in assay [3], in assay [4], in assay [5] and in [6] was “inactive” throughout. Besides, the Potency result in assay [8], in assay [9], in [16], in [10], in [11] and in assay [12] was “inactive” each time. Moreover, the Potency entry (in assay [18]; in [13]; with Aromatase (Homo sapiens); in assay [14]) was “inactive” each time. Besides, the activation in [17] is -14.7% (inactive).
